Screening data (PubChem BioAssay)
CCT chaperon mod – modulators of cytosolic chaperonin (CCT/TRiC) activity; activity change, % (concentration not given with the values), hits read low; AID 651819; 360,000 tested, 0.3% active; purified chaperonin ATPase assay, HTRF ADP detection, 30 min; in the data active = activity change below about -30%
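First, chaperonin was dispensed at 40 nM or 20 nM final depending on batch activity. Next, compounds were pinned at 76 uM and ATP added at 10 uM. After 30 min at 37 °C, ADP detection reagents ran 30 min at ambient temperature.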
VDR inhibitor – vitamin D3 receptor (human) inhibition. VDR-SRC2-3 peptide fluorescence polarization, 2 h. Potency, µM, usual class: inhibitors. 400,000 tested, 0.93% active
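After 23 nl compound addition and a short centrifugation, plates sat for 2 hours at ambient temperature; polarization of fluorescence then indicated loss of VDR binding to peptide SRC2-3.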
PLK1 PBD block – blocks phosphopeptide binding to human PLK1 polo-box domain. Potency, µM, hits mostly inhibitors. 360,000 tested, 2.8% active. P53350. Plk1 PBD binding of FITC phosphopeptide, fluorescence polarization; note: series mostly up to about 57 µM; nearly all actives have a fitted effect of over 65% in size
G9a block – inhibitors of human histone lysine methyltransferase G9a. Potency, µM (highest dose often 102 µM), actives largely listed as inhibitors. AID 504332. G9a H3K9 monomethylation, AlphaScreen, 2 h. 350,000 tested, 8.8% active; note: nearly all actives have a fitted effect of over 75% in size
Target sequence (Q96KQ7 913-1193 limits assumed): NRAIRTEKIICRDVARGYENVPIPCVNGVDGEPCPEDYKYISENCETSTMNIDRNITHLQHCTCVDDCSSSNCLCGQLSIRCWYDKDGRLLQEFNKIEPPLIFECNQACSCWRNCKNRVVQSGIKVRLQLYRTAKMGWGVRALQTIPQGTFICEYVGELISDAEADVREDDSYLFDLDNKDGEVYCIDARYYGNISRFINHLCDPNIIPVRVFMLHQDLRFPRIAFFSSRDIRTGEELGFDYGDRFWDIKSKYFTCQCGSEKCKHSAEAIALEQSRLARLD
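Compounds were preincubated with 20 nM G9a for 15 min, after which biotinylated H3K9 peptide (500 nM) and SAM (20 uM) started a 2 h room-temperature reaction. Monomethylated product was quantified by antibody-based AlphaScreen chemiluminescence.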
Sfp PPTase inh – Sfp phosphopantetheinyl transferase inhibition; Q9F4F7; Biochemical Sfp PPTase activity, qHTS; Potency, µM, most hits filed as inhibitors; 310,000 tested, 3.5% active; AID 1490;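 note: the enzyme is Sfp with the accession as filed and its product quenches rhodamine fluorescence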
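After 15 min at room temperature with compound, 15 nM Sfp received 5 uM rhodamine-CoA plus 12.5 uM BHQ-2-ybbR (50 mM Hepes pH 7.6, 10 mM MgCl2). Rate came from the fluorescence difference over 30 min, ex 525/em 598 nm.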
Mm-Cpn inhibitor – M. maripaludis TRiC chaperonin inhibition. purified Mm-Cpn ATPase, ADP Transcreener TR-FRET. Potency, µM (series often up to 76.9 µM), usual class: inhibitors. 330,000 tested, 0.031% active; note: nearly all actives have a fitted effect of over 80% in size
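Quantitative HTS used 25 nM Mm-CPN and 10 uM ATP in magnesium/KCl Tris buffer, pH 7.4, with 1 mM DTT. Hydrolysis ran 30 min at 37°C; ADP was read by HTRF.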
Of the large screens only hits and unclear results are named; the others gave an inactive call; ! = not active in a repeat. The list is not random: actives were taken first. Their share in the collection is about 10%. Unless noted, calls come from the whole dose curve; as a rule, active = well fitted curve in the direction sought with a large enough effect; inconclusive = small, poorly fitted or top-dose-only effect, or another doubt; inactive = no such curve, though single readings can be large; an effect the other way counts as inactive or inconclusive.

COc1ccccc1N1CCN(CCCNc2cc(=O)n(C)c(=O)n2C)CC1	G9a block 22µM!
Cc1cc2oc(C(=O)Nc3ccc(S(=O)(=O)N4CCC(C)CC4)cc3)cc(=O)c2cc1C	none (no result: CCT chaperon mod, PLK1 PBD block, Sfp PPTase inh, Mm-Cpn inhibitor)
Cc1ccc(Nc2ccc(NCc3ccccc3)nn2)cc1C	G9a block inconclusive
CCN(CC)C(=O)CSc1nnc(-c2ccccc2)n1-c1ccccc1	G9a block 28µM
CCN1CCN(CC(=O)c2ccc(C)cc2)CC1	G9a block 40µM, Sfp PPTase inh 79µM
COc1ccc(C2(CNC(=O)c3cccc([N+](=O)[O-])c3)CCCCC2)cc1OC	none
COc1ccc2c(c1)OCC1=C2CCC2(C)C(=O)CC=C12 (configuration not stated)	G9a block inconclusive, Sfp PPTase inh 20µM (no result: CCT chaperon mod, VDR inhibitor, PLK1 PBD block)
CCOc1ccc(NC(=O)c2ccc(N3CC4CC(C3)c3cccc(=O)n3C4)c(NC(=O)c3cccnc3)c2)cc1 (configuration not stated)	none
Cc1occc1C(=O)Nc1c(F)c(F)c(F)c(F)c1F	PLK1 PBD block inconclusive, G9a block 14µM
CCCCC/C=C\C/C=C\C/C=C\C/C=C\CCCC(=O)O[C@@H](CO)COCCCCCCCCCCCCCCCC	none (no result: CCT chaperon mod, PLK1 PBD block, Mm-Cpn inhibitor)
COc1cc(-c2cc(C(=O)Nc3ccc(S(=O)(=O)Nc4ncccn4)cc3)c3ccccc3n2)cc(OC)c1OC	VDR inhibitor inconclusive, PLK1 PBD block 26.7µM
Cc1ccc(C)c(OCCOCCn2c(-c3ccc(Br)cc3)nc3ccccc3c2=O)c1C	none (no result: CCT chaperon mod, PLK1 PBD block, Sfp PPTase inh, Mm-Cpn inhibitor)
Cc1nn(CC(=O)OCC(=O)Nc2c(C(C)C)cccc2C(C)C)c(C)c1[N+](=O)[O-]	PLK1 PBD block 30µM
CN(C(=O)NC(=O)C1=C(N2CCOCC2)/C(=C/c2ccccc2)CC1)S(C)(=O)=O	G9a block inconclusive
O=C(CSc1ccsc1[N+](=O)[O-])NCCc1ccc(Cl)cc1	none
CCOC(=O)N1CCc2c(sc3c2c(=O)n(Cc2ccccc2)c(=O)n3Cc2c(F)cccc2Cl)C1	none (no result: CCT chaperon mod, PLK1 PBD block, Sfp PPTase inh, Mm-Cpn inhibitor)
COc1ccccc1N1CCN(CCN(C(=O)c2ccc(I)cc2)c2ccccn2)CC1	G9a block 21µM (no result: CCT chaperon mod, PLK1 PBD block, Sfp PPTase inh, Mm-Cpn inhibitor)
Cc1cn2c(=O)cc(COC(=O)COc3ccc(F)cc3)nc2s1	none (no result: CCT chaperon mod, PLK1 PBD block, Sfp PPTase inh, Mm-Cpn inhibitor)
CC1CCCN(CCOCCOc2ccc(Br)cc2Cl)C1 (configuration not stated)	G9a block 10µM
Cc1ccccc1C(=O)Nc1c(C(=O)Nc2cccc(F)c2)oc2ccccc12	none (no result: CCT chaperon mod, PLK1 PBD block, Sfp PPTase inh, Mm-Cpn inhibitor)
CN1CCN(C(=O)c2nc3ccc(Cl)cc3[nH]2)CC1	none (no result: CCT chaperon mod, VDR inhibitor, PLK1 PBD block, G9a block, Mm-Cpn inhibitor)
O=C1c2ccccc2C(=O)c2c(NCCc3ccc(O)cc3)ccc(NCCc3ccc(O)cc3)c21	G9a block 1.8µM (no result: CCT chaperon mod, PLK1 PBD block, Sfp PPTase inh, Mm-Cpn inhibitor)
COC(=O)c1ccccc1S(=O)(=O)N1CCC(C(=O)OCC(=O)c2ccccc2OC)CC1	G9a block 40µM (no result: Sfp PPTase inh)
COC(=O)CNC(c1ccccc1)c1cc(Br)ccc1NC(=O)c1cc(OC)c(OC)c(OC)c1 (configuration not stated)	none (no result: CCT chaperon mod, PLK1 PBD block, Sfp PPTase inh, Mm-Cpn inhibitor)
COc1ccc(C2C(=O)N(C3CCCCCC3)CC(=O)N2Cc2ccc(C)cc2)cc1OC (configuration not stated)	none (no result: CCT chaperon mod, PLK1 PBD block, Sfp PPTase inh, Mm-Cpn inhibitor)
Cc1noc(NS(=O)(=O)c2ccc(NC(=O)COc3ccccc3Br)cc2)c1C	none (no result: CCT chaperon mod, PLK1 PBD block, Sfp PPTase inh, Mm-Cpn inhibitor)
CCN(CC)CCN(C(=O)c1ccc2c(c1)OCCO2)c1nc2c(Cl)cccc2s1	G9a block 50.1µM, Sfp PPTase inh inconclusive
O=C(CS(=O)(=O)c1ccccc1)c1cc2cc(F)ccc2oc1=O	PLK1 PBD block 15µM, G9a block inconclusive
COc1ccccc1NC(=O)CSc1sc2c(O)cc(=O)[nH]c2c1C#N	PLK1 PBD block inconclusive, G9a block 8.9µM, Sfp PPTase inh 40µM
CC1=C(C(N)=O)C(c2ccc(C(C)C)cc2)n2nc(SCc3ccccc3F)nc2N1 (configuration not stated)	none (no result: CCT chaperon mod, PLK1 PBD block, Sfp PPTase inh, Mm-Cpn inhibitor)
Cc1ccc2c(c1)=C(c1sc(N(C)c3ccc(O)cc3)nc1O)C(=O)N=2	PLK1 PBD block 38µM, G9a block 45µM
CC(C)N1CCc2c(sc(NC(=O)c3cc4cc([N+](=O)[O-])ccc4s3)c2C(N)=O)C1	G9a block 39.8µM, Sfp PPTase inh inconclusive
Nc1nc(SCC(=O)Nc2ccc(F)cc2)[nH]c(=O)c1NC(=O)c1ccc(F)c(F)c1	G9a block 79µM
COc1ccc(-c2n[nH]c3c2cnc2ccc(F)cc23)cc1	none (no result: CCT chaperon mod, PLK1 PBD block, Sfp PPTase inh, Mm-Cpn inhibitor)
CCCCOc1cccc(C(=O)NC(=S)Nc2ccc(Cl)c(C(=O)O)c2)c1	G9a block 11µM
COc1ccc(NC(=O)c2sc3nc4c(c(-c5ccc(OC)cc5)c3c2N)C(=O)CC(C)(C)C4)cc1	none (no result: CCT chaperon mod, PLK1 PBD block, Sfp PPTase inh, Mm-Cpn inhibitor)
Cn1cccc1C(=O)N1CCC2(CC1)CCN(c1ccc(-c3ccccc3)cc1)CC2	none (no result: CCT chaperon mod, PLK1 PBD block, Mm-Cpn inhibitor)
